# In PubChem BioAssay:
# The source made the active and inactive calls.
# Target: Homeobox protein Hox-A13 (Mus musculus) (UniProt Q62424)
# Assay: disruptors of Hoxa13 oligonucleotide interaction – biochemical, fluorescence polarization, labeled oligonucleotide, primary screen (AID 1185)
# Conditions: Hoxa13:DNA binding, 15 min, higher = more signal, called active from +8 up or from −8 down
# Homeobox protein Hox-A13 (Mus musculus), sequence (Q62424 whole entry, looked up): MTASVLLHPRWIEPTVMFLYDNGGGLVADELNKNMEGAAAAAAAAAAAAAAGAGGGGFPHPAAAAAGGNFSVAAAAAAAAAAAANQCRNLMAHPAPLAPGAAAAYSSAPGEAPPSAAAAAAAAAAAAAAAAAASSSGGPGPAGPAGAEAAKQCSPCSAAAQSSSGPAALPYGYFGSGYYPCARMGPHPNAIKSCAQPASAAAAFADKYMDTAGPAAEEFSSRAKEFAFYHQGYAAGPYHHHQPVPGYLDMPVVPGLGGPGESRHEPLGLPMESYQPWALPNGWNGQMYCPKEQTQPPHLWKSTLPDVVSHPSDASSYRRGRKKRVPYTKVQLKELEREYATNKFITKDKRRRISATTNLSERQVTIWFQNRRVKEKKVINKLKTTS
row,SMILES,z-score
1,CC1CC/C=C\[C@H]2OC34C=CCN(c5ccc(Cl)cc5)C(=O)[C@H]3N(CCCCCCO)C(=O)[C@]4(C)C2C(=O)O1 (some centres undefined),-5.35 (inactive)
2,O=C1NC(=O)C2C1C=CC(C(O)c1ccc([N+](=O)[O-])cc1)N2Nc1ccccn1 (centres undefined),-2.37 (inactive)
3,O=C(N1CCOCC1)[C@@]1(Cc2ccccc2)COC(c2ccc(OCCCO)cc2)=N1,-5.19 (inactive)
4,C=CCC(OC(C)=O)[C@@H]1[C@@H](N(Cc2cccc3ccccc23)C(=O)Cc2ccc(OC)cc2)c2cc(OCCCO)ccc2N1C(=O)Cc1ccc2ccccc2c1 (some centres undefined),-2.41 (inactive)
5,COC(=O)C(CC#Cc1ccc2c(c1)[C@]1(C(=O)N2)[C@H](c2ccc(OCCO)cc2)N2[C@H](c3ccccc3)[C@H](c3ccccc3)OC(=O)[C@H]2[C@@H]1C(=O)N1CCCCCCC1)C(=O)OC,-14.6 (active)
6,COCCCN1C(=O)[C@@]2(c3ccc([N+](=O)[O-])cc3)CC(=O)N(CC34CC5CC(CC(C5)C3)C4)[C@@H]2c2ccc(CO)cc21,-0.113 (inactive)
7,CO[C@H]1O[C@H](CO)[C@@H](OC(=O)Nc2ccccc2-c2ccccc2)[C@H](OC(=O)Nc2ccccc2)[C@H]1OC(=O)Nc1ccccc1,-3.21 (inactive)
8,COCCOC(=O)N1C(=O)[C@@]2(c3cc(C#CCC(C(=O)OC)C(=O)OC)ccc31)[C@H](C(=O)Nc1nc3ccccc3s1)[C@H]1C(=O)O[C@H](c3ccccc3)[C@H](c3ccccc3)N1[C@@H]2c1ccc(OCCO)cc1,1.46 (inactive)
9,O=C(NC1CC1)[C@@H]1c2ccccc2C(=O)N(Cc2cc(C(F)(F)F)cc(C(F)(F)F)c2)[C@H]1c1ccc(CO)cc1,-2.66 (inactive)
